WRN inhibitor – inhibitors of human WRN helicase | Q14191 | WRN helicase unwinding, fluorescent forked duplex, kinetic | Potency, µM (titrated, usually from 114 µM), for the others: at the top dose activity change, negative = inhibition, usual class: inhibitors | actives 0.46% (n = 360,000) | AID 651768; also: potency is read from the fitted curve at half-maximal effect; % is scaled to controls: 0 for no effect and ±100 for the full control effect; nearly all actives have a fitted effect of over 55% in size
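Kinetic fluorescence helicase assay: unwinding of a quenched forked DNA duplex (100 nM final) with 2 mM ATP final raises red fluorescence (525/598 nm). Compounds sat 15 min at room temperature with 20 nM WRN beforehand.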
PLK1 PBD inh – inhibitors of human PLK1 polo-box domain binding; Potency, µM, for the others: max response, negative = inhibition, most hits filed as inhibitors; Plk1 PBD binding of FITC phosphopeptide, fluorescence polarization; actives 2.8% (n = 360,000); also: potency is read from the fitted curve at half-maximal effect; series mostly up to about 57 µM; % is scaled to controls: 0 for no effect and ±100 for the full control effect; nearly all actives have a fitted effect of over 65% in size
Target sequence (P53350 whole entry, looked up, the tested form may be a part): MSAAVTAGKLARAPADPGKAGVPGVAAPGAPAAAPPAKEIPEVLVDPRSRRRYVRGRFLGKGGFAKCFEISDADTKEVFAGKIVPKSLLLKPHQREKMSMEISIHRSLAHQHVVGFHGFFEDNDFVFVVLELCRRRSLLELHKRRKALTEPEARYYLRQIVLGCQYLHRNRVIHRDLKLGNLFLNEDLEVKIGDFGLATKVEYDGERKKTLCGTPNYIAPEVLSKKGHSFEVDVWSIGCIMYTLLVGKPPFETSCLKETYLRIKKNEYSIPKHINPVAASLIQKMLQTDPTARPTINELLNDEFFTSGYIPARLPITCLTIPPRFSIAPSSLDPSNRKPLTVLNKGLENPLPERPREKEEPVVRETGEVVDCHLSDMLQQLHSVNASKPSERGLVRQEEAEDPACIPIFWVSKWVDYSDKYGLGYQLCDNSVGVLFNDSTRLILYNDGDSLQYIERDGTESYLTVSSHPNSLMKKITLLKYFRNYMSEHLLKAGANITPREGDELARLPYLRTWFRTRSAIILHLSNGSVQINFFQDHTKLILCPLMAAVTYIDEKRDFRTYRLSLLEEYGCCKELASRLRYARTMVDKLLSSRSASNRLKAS
PI5P4Ka inh – blocks human PI5P4K alpha kinase activity; PI5P4Kalpha enzyme, ADP-Glo luminescence, 60 min; hits give low values; max response, %; P48426; actives 1.2% (n = 330,000); active = max response of -50% or lower; inconclusive = between -30% and -50%; inactive = -30% or higher; also: value at the top dose of about 77 µM; % is scaled to controls: 0 for no effect and ±100 for the full control effect
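ADP-Glo luminescence end-point read after a 60 min room-temperature kinase reaction of PI5P4Kalpha plus substrate, initiated with ATP at 5 microM final. Buffer: 0.038 M HEPES pH 7.4, EGTA, 0.1% CHAPS, 5% DMSO.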
FEN1 inh – human FEN1 inhibition. P39748. Recombinant FEN1 flap cleavage, fluorescence, 15 min. Potency, µM (titrated, usually from 114 µM), for inactives: top-dose activity change, negative = inhibition, usual class: inhibitors. actives 0.35% (n = 390,000). AID 588795; also: potency is read from the fitted curve at half-maximal effect; % is scaled to controls: 0 for no effect and ±100 for the full control effect; nearly all actives have a fitted effect of over 65% in size
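With each library titrated from low to high concentration, compounds met 10 nM FEN1 for 15 min at room temperature before 50 nM substrate was added; readings at 0 and 15 min fed four-parameter Hill curve fits.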
TCR act – activates T cell receptor signaling; primary human leukocytes, anti-CD3, IL-2 HTRF, 48 h; Potency, µM (top dose mostly 9.22 µM), inactives show at the top dose activation of IL-2 secretion, most hits filed as activators; 330,000 tested, under 10 active; also: % of control where 0% means no effect
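Readout: HTRF IL-2, Eu-cryptate/d2 antibody pair, 320nm excitation, 665nm emission. Stimulus: a-CD3 beads, no co-stimulation. Cells: primary human leukocytes. Exposure: 48 hr with compound.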
VDR inhibitor – inhibitors of human vitamin D receptor; P11473; Potency, µM, inactives show max response, negative = inhibition, actives largely listed as inhibitors; VDR-SRC2-3 peptide fluorescence polarization, 2 h; actives 0.93% (n = 400,000); also: potency is read from the fitted curve at half-maximal effect; % is scaled to controls: 0 for no effect and ±100 for the full control effect
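Fluorescence polarization assay measuring small-molecule disruption of VDR binding to the coregulator peptide SRC2-3. Compounds were pin-transferred (23 nl) into the reagent mix and incubated 2 h at room temperature before reading.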
Numbers without * were called inactive; ? = inconclusive; . = not tested or not shown; [ ] = remark or other dose. A selection: hits, their analogues and other compounds. The true share with any hit is near 3.7%. Unless noted, calls follow the shape of the dose curve; as a rule, active = well fitted curve in the direction sought with a large enough effect; inconclusive = small, poorly fitted or top-dose-only effect, or another doubt; inactive = no such curve, though single readings can be large; an effect the other way counts as inactive or inconclusive.

SMILES	WRN inhibitor	PLK1 PBD inh	PI5P4Ka inh	FEN1 inh	TCR act	VDR inhibitor
O=S1(=O)[C@H]2C[C@@H]3C=C[C@@]2(CN1Cc1ccc(F)cc1)O3	3%	24µM*	-3	1%	-12%	?
CC(O)CCC(=O)NCCNC(=O)CCC(C)O (centres undefined)	6%	11µM*	1	-7%	.	?
Cc1cc(=O)nc2c3ccccc3n(C(C)C(=O)NCCC(C)C)n12 (centres undefined)	9%	27µM*	-2	5%	-1%	-28%
CCOC(=O)c1nc2sc(C)c(C)c2c(=O)[nH]1	2%	-6%	.	-14%	.	-8%
Cc1cccc(NC(=O)c2sc3cccc(Cl)c3c2Cl)c1	.	.	.	-22%	.	-5%
COC(=O)CSC1=C(C#N)C(=O)NC(c2ccccc2)S1 (centres undefined)	-1%	?	-56*	0%	.	3%
COc1ccc(-c2cnc(C)o2)cc1S(=O)(=O)Nc1ccc(C)c(N(C)C)c1	.	.	.	11%	.	2%
Cc1c(-c2cccc(NC(=O)Nc3ccccc3)c2)nc2ncccn12	.	.	.	?	.	-2%
Cc1nn(CC(=O)NCc2ccccc2Cl)c(=O)c2cccn12	.	.	.	1%	.	1%
COc1ccc(-c2cn3nc(N4CCCC(C(=O)Nc5cccc(Cl)c5C)C4)sc3n2)cc1 (centres undefined)	.	.	.	11%	.	11%
NC(=O)c1c(NC(=O)c2cc(-c3ccc(F)cc3)on2)sc2c1CCCC2	.	.	.	-2%	.	56µM*
Cc1ccccc1NC(=O)C1CCN(C(=O)c2ccc(F)cc2)CC1	.	.	.	-1%	.	2%
COC1=CC(=O)C=C(OC)C1=O	45µM*	6µM*	-51*	?	-1%	22µM*
COc1cccc(N2CC(NC(=O)c3ccc(S(=O)(=O)N4CCCCC4)cc3)CC2=O)c1 (centres undefined)	.	.	.	15%	.	19%
COc1ccc2c(c1)Cc1sc(NC(=O)c3ccccc3)nc1-2	4%	-17%	?	-14%	-11%	-20%
COc1ccc(Cc2nnc(Nc3ccccc3)s2)cc1Br	56µM*	0%	2	?	-2%	1%
C/C(=C\C=C(C#N)C#N)c1cc(C#N)c(N)o1	89µM*	108%	?	56µM*	8%	8%
Cc1ccc(S(=O)(=O)CCC(=O)Nc2ccc(OC(F)(F)F)cc2)cc1	.	.	.	7%	.	13%
N#CC1=C(S)N(c2ccc(F)cc2)C(c2cccs2)NC1=O (centres undefined)	-14%	-16%	-3	9%	-18%	?
NC(=O)c1cc(Cc2ccccc2)sc1NC(=O)c1ccco1	-24%	17µM*	.	-9%	15%	?
CCc1ccc(NC(=O)C(C)Sc2nc(-c3ccco3)c(C#N)c(=O)[nH]2)cc1 (centres undefined)	?	24µM*	-57*	-20%	2%	?
COc1ccc(Cl)cc1-c1n[nH]c(=S)o1	-10%	-20%	-75*	-4%	13%	-2%
COc1ccc(C)cc1NC(=O)CN1C(=O)CCc2cc(S(=O)(=O)N3CCOCC3)ccc21	.	.	.	-2%	.	21%
COc1ccc(CN2CCC3C=CCC(C(=O)O)C3C2=O)cc1OC (centres undefined)	.	.	.	-19%	.	-5%
COC(=O)c1ccc(COC(=O)CNS(=O)(=O)c2ccccc2)cc1	-5%	4%	-1	-3%	1%	12%
SMILES	WRN inhibitor	PLK1 PBD inh	PI5P4Ka inh	FEN1 inh	TCR act	VDR inhibitor
Cc1cc(Cl)n2c(nc3ccccc32)c1C#N	?	?	-1	-22%	1%	40µM*
CCOCC(=O)Nc1cc(S(=O)(=O)N2CCOCC2)ccc1N1CCCCC1	-35%	4.7µM*	?	-1%	1%	?
Clc1ccc(-c2nc3ccccn3c2Nc2ccc3c(c2)OCCO3)s1	.	.	.	-8%	.	-15%
COc1ccc(NC(=O)c2cccc(N3C(=O)C4C5C=CC(C6CC56)C4C3=O)c2)c(OC)c1 (centres undefined)	-6%	24µM*	3	-11%	5%	-9%
CCc1nnc(SCC(=O)Nc2ccc(F)cc2F)c2cc3sc(C)cc3n12	.	.	.	17%	.	15%
CN(C)c1ccc(N=Cc2ccco2)cc1	-8%	-10%	.	-12%	15%	2µM*
O=C(CSc1cccc[n+]1[O-])c1cc2ccccc2o1	-6%	27µM*	0	0%	-16%	-3%
CCCOc1ccc(C(=O)NNC(=S)NC(=O)c2ccccc2)cc1	5%	-21%	2	13%	4%	-13%
N#CC1=C(N)C2=C(N3CCCCC3)CCCC2C1(C#N)C#N (centres undefined)	?	?	-54*	?	7%	?
O=Cc1cn(CC(=O)N2CCCCC2)c2ccccc12	-14%	-12%	6	1%	2%[46.1 µM]	-20%
CN(C)CCNC(=O)c1cccc2[nH]c(-c3ccncc3)nc12	4%[11.6 µM]	0%	-3	45µM*	0%	-10%
O=c1c2cccnc2n(-c2ccccc2)n1Cc1c(Cl)cccc1Cl	-10%	-27%	0	-1%	3%	2%
COc1ccc(CCNC(=O)CCCCn2c(=O)c3ccccc3n(Cc3cc(C)ccc3C)c2=O)cc1OC	.	.	.	0%	.	13%
Cc1ccc(C(=O)NNC(=S)NC(=O)COc2ccccc2)cc1	-9%	27µM*	.	0%	.	-7%
CCOC(=O)c1ccc(N2NC(=O)/C(=C/c3ccc(OC(=O)c4ccco4)c(OC)c3)C2=O)cc1	.	.	.	.	9%[46.1 µM]	.
CCCc1cc(C(=O)Nc2sc(C)c(C)c2C(=O)OCC)no1	5%	21µM*	-23	3%	5%	?
CNC(=O)/C(C#N)=C\c1ccc(CNS(=O)(=O)c2ccc(Cl)cc2)o1	4%[57.1 µM]	17µM*	-13	-3%	2%	?
CC(C(=O)Nc1ccc(C(=O)O)c(O)c1)N1C(=O)/C(=C\c2ccco2)SC1=S (centres undefined)	40µM*	9.5µM*	?	3%	-5%	-10%
CC(=O)NC1CC(=O)N(c2ccc3c(c2)OCCO3)C1 (centres undefined)	.	.	.	24%	.	9%
CCN(CC)c1ccc(NC(=O)CSc2nnc3nc(C)cc(C)n23)cc1	4%	17µM*	2	12%	-2%	-10%
COc1ccccc1NC(=O)CSc1oc(-c2ccccc2)nc1S(=O)(=O)c1ccc(C)cc1	.	.	.	-19%	.	5%
CCc1ccc(C2CC(c3ccc(C)cc3)n3nc(N)nc3N2)cc1 (centres undefined)	0%	24µM*	0	-11%	-1%	?

High-throughput results from PubChem BioAssay.
